We go through 26 compounds from PubChem BioAssay (NCATS).

Results filed as inconclusive are left out. Unmarked numbers belong to inactive results. Calls of active or inactive are those of the source. The call rests on the fitted dose curve; in most records, active means well fitted cell-killing curve with a large enough effect; inconclusive means small, poorly fitted or top-dose-only effect; inactive means flat fitted curve, though single readings scatter.
Potency means the concentration at half of the fitted maximal effect.

This assay can be described thus: Cellular viability qHTS for adrenocortical cancer (ACC) cell line NCI-H295R (AID 1963990). Further: nearly all actives have a fitted effect of over 60% in size.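 On activity change, negative = viability loss: 0% = DMSO only wells and -100% = full killing with cytotoxic reference compound.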 Conditions: CellTiter-Glo ATP luminescence, 48 h; series mostly up to 46.1 µM; activity change, negative = viability loss: at the top concentration. The method in brief:
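Luminescent ATP read-out (CellTiter-Glo, 20 min RT) after 48 h drug exposure of NCI-H295R cells; a titration up to 46 uM final. Data normalized to doxorubicin (100% inhibition) and DMSO (0%); 4-parameter fit gives IC50, max response.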
Background: qHTS replaces the single test concentration by a dilution series.
Consider `CN(C(=O)CCCOc1ccc2[nH]c(=O)ccc2c1)C1CCCCC1`, for which the “activity change, negative = viability loss” value was -8.37%.

On to `C=C[C@@H]1CN2CCC1C[C@H]2[C@H](O)c1ccnc2ccc(OC)cc12` (stereo partly specified), for which the “activity change, negative = viability loss” value was 1.4%.

With `Cc1nc2n(c(=O)c1CCN1CCC(C(=O)c3ccc(F)cc3)CC1)CCS2`, the “activity change, negative = viability loss” value was -28.2%.

Regarding `CS[C@H]1SC[C@@H]2C(=O)N(C)[C@H](C(C)C)C(=O)OC[C@H](NC(=O)c3cnc4ccccc4n3)C(=O)N[C@H](C)C(=O)N(C)[C@H]1C(=O)N(C)[C@H](C(C)C)C(=O)OC[C@H](NC(=O)c1cnc3ccccc3n1)C(=O)N[C@H](C)C(=O)N2C`, the Potency was 0.1 µM (active).

As to `O=C(CCBr)N1CCN(C(=O)CCBr)CC1`, the “activity change, negative = viability loss” value is -12.9%.

Turning to `CC(=C(CCOC(=O)C(C)C)SSC(CCOC(=O)C(C)C)=C(C)N(C=O)Cc1cnc(C)nc1N)N(C=O)Cc1cnc(C)nc1N`, the “activity change, negative = viability loss” value is -16.7%.

As for `Cn1cc(C(=O)[C@@H]2CCc3nc[nH]c3C2)c2ccccc21`, the “activity change, negative = viability loss” value is -12.9%.

Take `O=C(CCCN1CCC(O)(c2ccc(Br)cc2)CC1)c1ccc(F)cc1`: the “activity change, negative = viability loss” value was -0.419%.

With `CC/C(=C(/c1ccc(O)cc1)c1ccc(OCCNC)cc1)c1ccccc1`, the “activity change, negative = viability loss” value is 9.53%.

`Cc1c2oc3c(C)ccc(C(=O)N[C@@H]4C(=O)N[C@H](C(C)C)C(=O)N5CCC[C@H]5C(=O)N(C)CC(=O)N(C)[C@@H](C(C)C)C(=O)O[C@@H]4C)c3nc-2c(C(=O)N[C@@H]2C(=O)N[C@H](C(C)C)C(=O)N3CCC[C@H]3C(=O)N(C)CC(=O)N(C)[C@@H](C(C)C)C(=O)O[C@@H]2C)c(N)c1=O`: the Potency was 0.0517 µM (active).

Consider `CCCCOc1cc(C(=O)NCCN(CC)CC)c2ccccc2n1`, for which the Potency is 20.6 µM (active).

For `O=C1Nc2ccccc2C1(c1ccc(O)cc1)c1ccc(O)cc1`, the “activity change, negative = viability loss” value is 0.0188%.

`Cc1c(Cl)cccc1S(=O)(=O)Nc1nc(CCN2CCOCC2=O)cs1`: the “activity change, negative = viability loss” value is 5.08%.

Consider `Nc1nccc(-c2c(-c3ccc(F)cc3)ncn2C2CCCCC2)n1`, for which the “activity change, negative = viability loss” value is -27.6%.

For the compound `C=CCN(/C=C1\C(=O)O[C@@H](COC)[C@]2(C)C1=C(O)C(=O)C1=C2[C@@H](OC(C)=O)C[C@]2(C)C(=O)CC[C@H]12)CC=C`, the Potency is 28.2 µM (active).

Regarding `COc1ccc2c(c1)C(=O)N(CCc1ccc(S(=O)(=O)NC(=O)NC3CCCCC3)cc1)C(=O)C2(C)C`, the “activity change, negative = viability loss” value was -19.5%.

`COc1ccc(-n2nc(CCC(=O)N(C)O)cc2-c2ccc(Cl)cc2)cc1`: the Potency is 16.4 µM (active).

Take `NC(=O)n1c(O)c(C(=O)c2cccs2)c2cc(Cl)ccc21`: the Potency is 9.2 µM (active).

For `CC(C)=CCOc1ccc(/C=C/C(=O)c2ccc(OCC=C(C)C)cc2OCC(=O)O)cc1`, the Potency was 9.2 µM (active).

Regarding `CCC(=O)Oc1ccc2c(c1)CC[C@@H]1[C@@H]2CC[C@@]2(C)[C@H]1C[C@@H](OC(=O)CC)[C@@H]2OC(=O)CC`, the “activity change, negative = viability loss” value is -21.1%.

`Cn1ncnc1[C@H]1c2n[nH]c(=O)c3cc(F)cc(c23)N[C@@H]1c1ccc(F)cc1`: the “activity change, negative = viability loss” value was -20.2%.

For `CCC(=O)OCC(=O)C1(OC(=O)CC)C(C)CC2C3CCC4=CC(=O)C=CC4(C)C3(F)C(O)CC21C` (stereo unspecified), the Potency is 4.47 µM (active).

In the case of `CCn1c(=O)c2c(nc(/C=C/c3ccc(OC)c(OC)c3)n2C)n(CC)c1=O`, the “activity change, negative = viability loss” value was -8.7%.

Regarding `Nc1nc2ccccc2n1Cc1ccc(F)cc1`, the “activity change, negative = viability loss” value is -23.8%.

For the compound `CCCCN(CCCC)C(C(N)=O)c1ccc(OC)cc1` (stereo unspecified), the “activity change, negative = viability loss” value was -5.63%.

For the compound `C[C@H]1[C@H](C)CC[C@]2(C(=O)O)CC[C@]3(C)C(=CC[C@@H]4[C@@]5(C)C[C@@H](O)[C@H](O)[C@@](C)(CO)[C@@H]5CC[C@]43C)[C@H]12`, the “activity change, negative = viability loss” value was -12.5%.
